Most compounds without a hit are left out; they make up all but 14% or so of the library.
USP8 inh: blocks human USP8 ubiquitin-rhodamine cleavage; purified USP8, Ub-rhodamine cleavage fluorescence, 30 min; inhibition, % at 20 µM; actives 4.2% (n = 47,000); AID 1645853
USP30 block: inhibitors of human USP30 deubiquitinase; Q70CQ3; purified USP30, Ub-rhodamine cleavage fluorescence; inhibition, % at 25 µM; actives 5.3% (n = 47,000); AID 1645860
USP10 block: inhibitors of human USP10 deubiquitinase | Q14694 | purified USP10, Ub-rhodamine fluorescence, 60 min | inhibition, % at 20 µM | actives 1.1% (n = 47,000) | AID 1645856
Target sequence (Q14694 whole entry, looked up): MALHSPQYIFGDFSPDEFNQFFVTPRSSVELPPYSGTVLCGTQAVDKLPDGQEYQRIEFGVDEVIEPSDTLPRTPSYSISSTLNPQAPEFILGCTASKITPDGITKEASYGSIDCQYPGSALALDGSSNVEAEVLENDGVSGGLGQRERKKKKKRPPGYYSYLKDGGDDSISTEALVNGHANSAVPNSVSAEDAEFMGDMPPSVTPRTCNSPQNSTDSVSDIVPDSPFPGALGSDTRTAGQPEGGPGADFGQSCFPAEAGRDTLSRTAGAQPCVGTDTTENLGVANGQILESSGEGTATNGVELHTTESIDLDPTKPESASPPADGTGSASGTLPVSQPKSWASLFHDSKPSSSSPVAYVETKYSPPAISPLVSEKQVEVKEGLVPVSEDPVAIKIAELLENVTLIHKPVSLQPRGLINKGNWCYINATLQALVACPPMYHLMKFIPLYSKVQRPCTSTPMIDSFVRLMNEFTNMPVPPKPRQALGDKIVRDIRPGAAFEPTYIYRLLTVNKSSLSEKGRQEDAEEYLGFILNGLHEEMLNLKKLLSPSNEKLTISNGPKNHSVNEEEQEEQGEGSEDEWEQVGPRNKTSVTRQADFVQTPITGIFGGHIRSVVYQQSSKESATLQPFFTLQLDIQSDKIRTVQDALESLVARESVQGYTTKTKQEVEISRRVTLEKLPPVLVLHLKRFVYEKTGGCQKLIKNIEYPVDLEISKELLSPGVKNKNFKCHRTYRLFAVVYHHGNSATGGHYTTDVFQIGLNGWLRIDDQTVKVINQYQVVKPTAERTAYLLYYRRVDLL
USP28 block: inhibitors of human USP28 deubiquitinase; Q96RU2; purified USP28, Ub-rhodamine cleavage fluorescence, 30 min; inhibition, % at 25 µM; actives 3% (n = 47,000); AID 1645857
USP17 block: inhibitors of human USP17 deubiquitinase. A8MUK1. purified USP17, Ub-rhodamine cleavage fluorescence, 3 h. inhibition, % at 50 µM. actives 6.5% (n = 47,000)
Hits are given with their value; 0 = inactive; - = no result shown. No stated cut-off is given here; in the data, active means inhibition above about 30%; inactive means the rest.

SMILES | USP8 inh | USP30 block | USP10 block | USP28 block | USP17 block
CC(C)c1n[nH]c(=O)c2c1nnn2Cc1ccccc1F | 0 | 33.8 | 0 | 0 | 0
Cc1nnc(Nc2ccc(C(=O)OCC(C)C)cc2)[nH]c1=O | 0 | 0 | 0 | 0 | 0
O=C(Nc1cnc(-c2ccccc2)nc1)C1CC1 | 0 | 0 | 0 | 0 | 0
COc1ccc(CCNC(=O)[C@H](C)NC(=O)N2CCn3c2nc2ccccc23)cc1OC | 0 | 30 | 0 | 0 | 0
O=C(NC1CCCCC1)c1c(-c2ccccc2)c2c3n(c(-c4ccc(F)cc4)cn13)CCCC2 | 0 | 0 | 0 | 0 | 0
C/C(=C\Cc1c(O)cc(C)c(C=O)c1O)CC[C@@]1(C)[C@H](C)CCC(=O)[C@@H]1C | 0 | 0 | 37 | 0 | 50
Cc1ccc(NC(=O)COC(=O)c2cccc(N(C)C)c2)cc1S(=O)(=O)N1CCCCC1 | 0 | 0 | 0 | 0 | 0
COc1cc2c(=O)n(CCCC(=O)NCC3CCCO3)c(=O)n(CC(=O)NC3CCCCC3)c2cc1OC (centres undefined) | 0 | 33.1 | 0 | 0 | 0
COc1ccc(C2CC(=O)C3=C(C2)Nc2ccccc2N(C(=O)c2ccccc2)C3c2ccc(C(C)(C)C)cc2)cc1 (centres undefined) | 0 | 0 | 0 | 0 | 0
CCN(Cc1ccccc1)S(=O)(=O)c1ccc(C(=O)Nc2ccc(S(N)(=O)=O)cc2)cc1 | 0 | 0 | 0 | 0 | 33
C[C@H]1[C@@H](O)O[C@@H]2O[C@]3(C)CC[C@H]4[C@H](C)CC[C@@H]1[C@@]24OO3 | 0 | 0 | 0 | 0 | 0
CCN(CC)C(=O)c1sc(NC(=O)c2cc(-c3ccccc3Cl)nc3ccccc23)c(C(N)=O)c1C | 47.1 | 0 | 44.0 | 0 | 0
Cc1noc(-c2cccc(=O)n2CC(=O)Nc2ccc(C)c(F)c2)n1 | 0 | 30.9 | 0 | 0 | 0
O=C([C@@H]1CCCN1C1=NS(=O)(=O)c2ccccc21)N1CCN(c2ccccc2)CC1 | 0 | 0 | 0 | 0 | 0
Cc1nc(-c2ccc(N3CCN(C(=O)c4ccc(C#N)cc4)CC3)nc2)sc1C | 0 | 0 | 0 | 0 | 0
Cc1cc(C(=O)CSc2nc3ccccc3[nH]2)c(C)n1C1CC1 | 0 | - | 0 | - | 0
CCN(C(=O)Cc1ccccc1OC)c1nc2c(s1)CCc1occc1-2 | 0 | 0 | 0 | 0 | 37.4
Cc1nnc(Nc2ccc(C(=O)Nc3c(Cl)cccc3Cl)cc2)c2ccccc12 | 0 | 0 | 0 | 0 | 0
CC(C)(C)n1ncc2c(=O)n(Cc3cccc([N+](=O)[O-])c3)cnc21 | 0 | 0 | 0 | 79 | 0
O=C(Nc1ccc2c(c1)OCO2)c1ccc(N2CCCC2=O)cc1 | 0 | 0 | 0 | 0 | 50
Cc1nc(-c2cccnc2)nc2c1CC(=O)N2C1CCCC1 | 37 | 0 | 0 | 0 | 0
O=C1CC(NS(=O)(=O)c2ccc3ccccc3c2)CN1c1cccc(F)c1 (centres undefined) | 0 | 0 | 0 | 0 | 54.5
CCC(=O)N1c2ccccc2NC2=C(C(=O)CC(c3ccco3)C2)C1c1ccc(OC)c(OC)c1 (centres undefined) | 0 | 0 | 0 | 0 | 0
COc1ccccc1-c1cnn2c1NC(=O)CC2C(=O)Nc1ccc(C)cc1C (centres undefined) | 0 | 0 | 0 | 0 | 0
COc1cccc(N2CC(NS(=O)(=O)c3ccc4ccccc4c3)CC2=O)c1 (centres undefined) | 0 | 33.5 | 0 | 0 | 0
SMILES | USP8 inh | USP30 block | USP10 block | USP28 block | USP17 block
CN1C(=O)COc2cc(-c3noc(C(=O)NCC4CCCO4)n3)ccc21 (centres undefined) | 0 | 0 | 0 | 0 | 0
c1cnc(-c2nc(-c3ccc(-c4csc(C5CC5)n4)cc3)no2)cn1 | 0 | 0 | 0 | 0 | 0
O=C(CCCn1c(=O)c2ccccc2n(Cc2ccccc2)c1=O)NCc1ccco1 | 0 | 0 | 0 | 0 | 0
COc1cccc(C(=O)Nc2nc3nc(C)c(Cl)c(=O)n3[nH]2)c1 | 0 | 0 | 0 | 0 | 0
CC(C)(C)OC(=O)NCc1ccc(C(=O)Nc2ccc(Cl)cn2)cc1 | 0 | 34 | 0 | 0 | 0
Cn1c(CCC(=O)Nc2ccc3c(c2)CCC3)nc2cc(S(=O)(=O)N3CCOCC3)ccc21 | 0 | 33 | 0 | 0 | 48
COc1ccc(Nc2nc3c(S(=O)(=O)c4ccc(C)cc4)nnn3c3ccsc23)c(OC)c1 | 0 | 67 | 38 | 0 | 0
Fc1ccc(N/C=C/c2ncc(C(F)(F)F)cc2Cl)cc1 | 71.8 | 0 | 0 | 0 | 0
COc1ccc(C(C)=O)c2cc(C#N)oc12 | 0 | 0 | 0 | 0 | 30.1
O=C(NC1CC(=O)N(c2ccc3c(c2)OCCO3)C1)c1cc2ccccc2o1 (centres undefined) | 0 | 0 | 0 | 0 | 0
CN(C)c1cccc(C(=O)Nc2cc(Cl)ccc2-n2cncn2)c1 | 0 | 0 | 0 | 0 | 0
Cc1ccccc1NC(=O)c1c(C)sc2c(=O)n(C(C)C)cnc12 | 0 | 0 | 0 | 0 | 32
COc1cccc(CCN2C[C@@]34CN(C(=O)NC5CCCC5)C[C@@H](C[C@@H]3S2(=O)=O)O4)c1 | 0 | 0 | 0 | 0 | 0
O=C(CCc1c[nH]c2ccccc12)Nc1ccc(Br)cc1F | 0 | 0 | 0 | 42 | 0
O=C(Nc1ccccc1)c1ccc2c(c1)CC(c1ccccc1)OC2=O (centres undefined) | 32 | 0 | 0 | 0 | 74
Cc1ccc(NC(=O)CC(C)CC(=O)Nc2ccc(C(C)C)cc2)cc1Cl (centres undefined) | 31.2 | 0 | 0 | 0 | -
O=C(NCCc1cccc(F)c1)c1nc2c(s1)CCCN2C(=O)C1CC1 | 0 | 0 | 0 | 37 | 0
CC1O[C@@H](c2ccc3c(c2O)C(=O)C2=C(C3=O)[C@@]3(O)C(=O)C(O)[C@](C)(O)C[C@@]3(O)C=C2)CC[C@@H]1OC(=O)/C=C/C=C/C=C/[C@@H]1O[C@@](C)(C(=O)O)O[C@H]1C (some centres undefined) | 0 | 0 | 0 | 48 | 48
COCCn1ccc2nc(C)c(C(=O)NCc3ccccc3OC)cc2c1=O | 0 | 0 | 0 | 0 | 0
Cn1c(CCNC(=O)c2cc(F)ccc2Cl)nc2cccnc21 | 0 | 0 | 0 | 0 | 0
COc1ccc(/C=C/C(=O)Nc2ccccc2C#N)cc1 | 0 | - | 0 | - | 68
O=C(CNc1ccc(F)cc1F)Nc1ccc2c(c1)OC(F)(F)O2 | 0 | 0 | 0 | 49 | 0
COc1ccc(C2c3[nH]c4ccccc4c3C[C@@H]3C(=O)N(Cc4ccco4)CC(=O)N23)cc1OC (some centres undefined) | 0 | 0 | 0 | 0 | 0
CC(C)n1ncc2c(C(=O)NCCc3ccc(Cl)cc3)cc(C3CC3)nc21 | 0 | 0 | 0 | 38.5 | 0
Cc1ccc(S(=O)(=O)N(C)c2nc3nc(C)c(Cl)c(C)n3n2)cc1 | 0 | 0 | 0 | 0 | 0
CCCCCC(=O)N1c2ccccc2NC2=C(C(=O)CC(c3ccc(C(C)(C)C)cc3)C2)C1c1ccncc1 (centres undefined) | 0 | 0 | 0 | 0 | 74
COc1cc(N2CC[C@H]3O[C@H](C(=O)NCc4ccco4)CC[C@H]32)ncn1 | 0 | 0 | 0 | 0 | 0
CC[C@@H](C(=O)[C@@H](C)[C@@H](O)[C@H](C)[C@H]1O[C@@](O)(CC(=O)O)[C@H](C)C[C@@H]1C)[C@H]1O[C@](C)([C@]2(O)O[C@@](CC)([C@@H](O)CC)C[C@H]2C)C[C@@H]1C | 0 | 0 | 0 | 0 | 0
Cc1cc(C(=O)Nc2nc3c(s2)CN(C(=O)/C=C/c2ccco2)CC3)no1 | 0 | 0 | 0 | 0 | 35
O=C(Nc1ccccc1F)C1CCC(=O)N1S(=O)(=O)c1ccccc1 (centres undefined) | 0 | 0 | 0 | 0 | 0
